C diff growth: C. difficile growth inhibition; hit rate 0.25% among 86,000; AID 1259249; growth activity, negative = inhibition, % at 16 µg/mL (by protocol); Clostridium difficile clinical isolate growth, OD600, 24 h; active compounds read low;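 active = mean growth activity at or below -80% and every replicate also at or below -80%; inconclusive = mean at or below -80% but some replicate above -80%; inactive = mean growth activity above -80%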;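 note: 0% = DMSO wells and -100% = levofloxacin 16 µg/mL wells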
Pf Dd2 inh: P. falciparum Dd2 growth inhibition; SYBR Green, 72 h; active compounds read low; activity change, % at 10 µM; hit rate 2.3% among 94,000; in the data active = activity change below about -80%; inconclusive = no clear call, values can overlap the other calls
T cruzi growth-1: inhibitors of T. cruzi proliferation. AID 624255. hit rate 5.9% among 77,000. inhibition, % at 8.34 µM. T. cruzi beta-gal in NIH3T3, GalScreen luminescence, 90 h;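 active = mean inhibition above about 93%, with at least 55% of replicates each passing it, limit read from the data, passing the limit was not always enough; inconclusive = only one of those two conditions holds; inactive = neither condition holds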
T cruzi growth-2: inhibitors of T. cruzi proliferation | shares compounds with T cruzi growth-1 | T. cruzi beta-gal in NIH3T3, GalScreen luminescence, 90 h | inhibition, % at 8.35 µM | hit rate 72% among 5,600 | AID 651739;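 active = mean replicate inhibition above about 95% and at least 55% of replicates individually reaching it, limit read from the data; inconclusive = only one of the two criteria is met; inactive = neither criterion is met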
T cruzi growth-3: blocks T. cruzi growth in NIH3T3 host cells. shares compounds with T cruzi growth-1. T. cruzi beta-gal in NIH3T3, GalScreen luminescence, 90 h. inhibition, % at 2.09 µM. hit rate 21% among 5,600. AID 651740;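 active = mean inhibition above about 95%, with at least 55% of replicates also reaching it, limit read from the data; inconclusive = meets just one of the two conditions; inactive = meets neither condition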;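 note: plate controls were neutral control median for no effect and positive control median for full effect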
NIH3T3 tox: NIH/3T3 (mouse) viability loss | shares compounds with T cruzi growth-1 | NIH/3T3 viability, CellTiter-Glo ATP luminescence, 90 h | cytotoxicity (signal decrease), % at 8.35 µM | hit rate 14% among 5,600;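 active = mean signal decrease across replicates above about 35% based on untreated-well scatter, with enough replicates individually passing, limit read from the data; inconclusive = no rule stated though some were filed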;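 note: 0% = median of neutral control wells and 100% = median of positive control wells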
NIH3T3 tox 2: kills mouse NIH/3T3 fibroblasts. shares compounds with T cruzi growth-1. NIH/3T3 viability, CellTiter-Glo ATP luminescence, 90 h. inhibition, % at 24.9 µM. hit rate 56% among 5,600;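 active = mean loss of cell viability signal at or above a set limit, and enough replicates individually reaching it; inconclusive = meets only the mean limit or only the replicate share; inactive = meets neither condition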;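 note: 0% = median of neutral control wells and 100% = median of positive control wells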
* = called active by the depositor. Shown are actives, neighbours in structure and some others; about 6.8% of the full set was active somewhere.

For OC[C@H]1[C@H](c2ccc(C#Cc3ccccc3)cc2)[C@@H]2CN(CC3CCOCC3)CCCCN12 the results were C diff growth 47, Pf Dd2 inh -63, T cruzi growth-1 inconclusive, T cruzi growth-2 106*, T cruzi growth-3 56, NIH3T3 tox 31 and NIH3T3 tox 2 106*.
Screening CN1c2ccc(-c3cccc(F)c3)cc2[C@@H]2[C@@H](CCN2S(=O)(=O)c2cccc(F)c2)[C@@H]1CO returned C diff growth 1, Pf Dd2 inh 20, T cruzi growth-1 102*, T cruzi growth-2 98*, T cruzi growth-3 77, NIH3T3 tox 59* and NIH3T3 tox 2 105*.
O=C(c1ccccn1)N1CC[C@H]2[C@H](CO)Nc3ccc(-c4cccc(F)c4)cc3[C@H]21 was read as C diff growth -8, Pf Dd2 inh -11 and T cruzi growth-1 27.
COc1cccc(-c2ccc([C@H]3[C@@H](CO)N(C(=O)c4ccccn4)[C@H]3C#N)cc2)c1 was read as C diff growth 5, Pf Dd2 inh -51, T cruzi growth-1 inconclusive, T cruzi growth-2 98*, T cruzi growth-3 117*, NIH3T3 tox -3 and NIH3T3 tox 2 99*.
For C[C@@H]1CCCCO[C@H](CN(C)Cc2ccc3c(c2)OCO3)[C@@H](C)CN([C@@H](C)CO)C(=O)c2cc(NS(=O)(=O)c3ccc(Cl)cc3)ccc2O1 the results were Pf Dd2 inh -61, T cruzi growth-1 inconclusive, T cruzi growth-2 95*, T cruzi growth-3 108*, NIH3T3 tox inconclusive and NIH3T3 tox 2 103*.
`Cc1cc(C(=O)Nc2cccc3c2O[C@@H](CN(C)C(=O)Nc2ccccc2)[C@H](C)CN([C@@H](C)CO)C3=O)n(C)n1` gave C diff growth 1, Pf Dd2 inh 1 and T cruzi growth-1 28.
`C[C@@H]1CCCCO[C@@H](CN(C)C(=O)c2ccccc2)[C@H](C)CN([C@@H](C)CO)C(=O)c2cc(NC(=O)Nc3ccc4c(c3)OCO4)ccc2O1` gave C diff growth 21, Pf Dd2 inh 20 and T cruzi growth-1 57.
COc1ccccc1-c1ccc([C@@H]2[C@@H](C#N)N(C(=O)NC3CCCCC3)[C@@H]2CO)cc1 was read as C diff growth 4, Pf Dd2 inh -35 and T cruzi growth-1 95.
For C[C@H]1CCCCO[C@@H](CN(C)C(=O)Nc2ccc(C(F)(F)F)cc2)[C@@H](C)CN([C@@H](C)CO)C(=O)c2cc(NC(=O)Nc3ccc(F)cc3)ccc2O1 the results were C diff growth -1, Pf Dd2 inh 3, T cruzi growth-1 114*, T cruzi growth-2 108*, T cruzi growth-3 106*, NIH3T3 tox -24 and NIH3T3 tox 2 -10.
For CN1c2ccc(-c3ccccc3)cc2[C@H]2[C@H](CCN2C(=O)Cc2cccnc2)[C@H]1CO the results were C diff growth -3, Pf Dd2 inh 6, T cruzi growth-1 inconclusive, T cruzi growth-2 99*, T cruzi growth-3 76, NIH3T3 tox -11 and NIH3T3 tox 2 -7.
C[C@@H]1CN([C@H](C)CO)C(=O)c2cc(NC(=O)CCCN(C)C)ccc2O[C@@H]1CN(C)S(=O)(=O)c1ccc(F)cc1 was read as C diff growth -3, Pf Dd2 inh 3 and T cruzi growth-1 10.
`C[C@@H]1CCCCO[C@H](CN(C)C(=O)c2ccccc2)[C@H](C)CN([C@@H](C)CO)C(=O)c2cc(NS(=O)(=O)c3ccc(Cl)cc3)ccc2O1` gave C diff growth -3, Pf Dd2 inh -13 and T cruzi growth-1 67.
O=C(C[C@@H]1CC[C@H]2[C@@H](COC[C@@H](O)CN2C(=O)Cc2ccccc2)O1)NC1CCC1 was read as C diff growth 6, Pf Dd2 inh 6 and T cruzi growth-1 -23.
Cc1ccc(S(=O)(=O)Nc2ccc3c(c2)C(=O)N([C@H](C)CO)C[C@@H](C)[C@@H](CN(C)CC2CCCCC2)OCCCC[C@@H](C)O3)cc1 was read as C diff growth 9, Pf Dd2 inh -65, T cruzi growth-1 inconclusive, T cruzi growth-2 100*, T cruzi growth-3 101*, NIH3T3 tox 46* and NIH3T3 tox 2 104*.
`Cc1ccc(S(=O)(=O)Nc2ccc3c(c2)CC(=O)N([C@@H](C)CO)C[C@H](C)[C@@H](CN(C)C(=O)NC(C)C)O3)cc1` gave C diff growth -2, Pf Dd2 inh 37 and T cruzi growth-1 39.
Screening CNC[C@@H]1Oc2ccc(NS(C)(=O)=O)cc2CC(=O)N([C@H](C)CO)C[C@@H]1C returned C diff growth -2, Pf Dd2 inh 11 and T cruzi growth-1 4.
`COc1ccc(NC(=O)Nc2ccc3c(c2)C(=O)N([C@H](C)CO)C[C@H](C)[C@@H](CN(C)C(=O)Nc2c(C)noc2C)OCCCC[C@@H](C)O3)cc1` gave C diff growth 7, Pf Dd2 inh 29 and T cruzi growth-1 61.
`C[C@@H]1CN([C@@H](C)CO)S(=O)(=O)c2ccc(C3=CCCC3)cc2O[C@@H]1CN(C)S(C)(=O)=O` gave Pf Dd2 inh 17 and T cruzi growth-1 -36.
For C[C@@H]1CN([C@H](C)CO)C(=O)c2ccccc2-c2ccccc2CO[C@@H]1CN(C)C(=O)Cc1ccccc1 the results were C diff growth -4, Pf Dd2 inh 0, T cruzi growth-1 102*, T cruzi growth-2 21, T cruzi growth-3 -53, NIH3T3 tox -2 and NIH3T3 tox 2 11.
For C[C@@H]1CN([C@H](C)CO)C(=O)c2cc(NC(=O)Nc3cccc4ccccc34)ccc2O[C@@H](C)CCCCO[C@@H]1CN(C)Cc1ccc2c(c1)OCO2 the results were Pf Dd2 inh -89*, T cruzi growth-1 inconclusive, T cruzi growth-2 98*, T cruzi growth-3 109*, NIH3T3 tox 31 and NIH3T3 tox 2 38*.
Cc1noc(C)c1S(=O)(=O)N(C)C[C@@H]1OCCCC[C@H](C)Oc2ccc(NC(=O)c3ccccc3)cc2C(=O)N([C@H](C)CO)C[C@H]1C was read as C diff growth 2, Pf Dd2 inh -65 and T cruzi growth-1 33.
Screening C[C@@H]1CN([C@@H](C)CO)C(=O)c2cc(NS(=O)(=O)c3cccs3)ccc2O[C@H]1CN(C)Cc1ccc(Cl)c(Cl)c1 returned C diff growth 6, Pf Dd2 inh -2 and T cruzi growth-1 14.
`C/C=C/c1ccc2c(c1)O[C@@H](CN(C)C(=O)Nc1ccc(C(F)(F)F)cc1)[C@@H](C)CN([C@H](C)CO)S2(=O)=O` gave C diff growth 10, Pf Dd2 inh -29, T cruzi growth-1 110*, T cruzi growth-2 101*, T cruzi growth-3 81, NIH3T3 tox 59* and NIH3T3 tox 2 52*.
C[C@H](CO)N1C[C@H](C)[C@@H](CN(C)Cc2ccccc2)Oc2ccc(NS(=O)(=O)c3ccc(Cl)cc3)cc2CC1=O was read as C diff growth -1, Pf Dd2 inh -58 and T cruzi growth-1 95.
Screening CCCNC(=O)N1C[C@H](C)[C@@H](OC)CN(C)C(=O)c2ccc(NC(=O)C3CCC3)cc2OC[C@@H]1C returned C diff growth 7 and Pf Dd2 inh 7.
